Measured values published in PubChem BioAssay (NCI).
Compounds without any hit were thinned out: in the full panel of roughly 83,000, 20% have a hit.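 Single-dose data. Exposure time 48 hours. Values below 10 considered active.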 Calls of active or inactive are those of the source.

tested on: HL-60(TB) leukemia; assay: NCI-60 one-dose screen, 48 h (100 = growth as untreated, 0 = no growth, -100 = all killed); details: 10 µM unless noted

Structure (SMILES) | growth
COc1cc(/C=C\c2cc(/C=C\c3ccc(O)c(OC)c3)n(C(=O)CNc3ccc(Cl)cc3)n2)ccc1O | -11.6% (active)
COc1ccc(-c2oc3cc(O)c(OC)c(O)c3c(=O)c2OC)cc1O | -8.34% (active)
COc1cc(/C=N/Nc2nc(-c3ccc(F)cc3)c(C#N)c(N3CCOCC3)n2)ccc1O | 72.5% (inactive)
CCOC(=O)C(=Cc1c(-c2ccccc2)[nH]c2ccccc12)C(=O)OCC | -52% (active)
O=CCCCC(O)C=O (stereo unspecified) | 92.2% (inactive)
Nc1ncc(-c2ccc3ncnc(Nc4cccc(Cl)c4)c3c2)cn1 | 58.1% (inactive)
CN(C)c1cccc2[nH]c(-c3[nH]ncc3Nc3ccnc(N)n3)nc12 | -42.7% (active)
COc1nc(=O)n(C2C=CC(=O)O2)cc1F (stereo unspecified) | 1.27% (active)
CCC(=O)Oc1ccc(OC)cc1 | 82.6% (inactive)
Cc1cc(Nc2ccc(F)cc2)nc(N2CCN(c3ccnc4cc(Cl)ccc34)CC2)n1 | 7.98% (active)
CCCCCCCCCC[N+](C)(C)C | -6.93% (active)
Brc1ccc(SCN(CSc2ccc(Br)cc2)Cc2ccccc2)cc1 | 40.3% (inactive)
C=CC1=C(C)C2=NC1=CC1=NC(=CC3=C(C)C4=C(O)C(C(=O)O)C(=C5NC(=C2)C(C)C5CCC(=O)O)C4=N3)C(CC)=C1C (stereo unspecified) | 89.4% (inactive)
COc1nc2c(cc1S(=O)(=O)c1ccccc1)CCc1c-2cnn1-c1ccc(Cl)cc1 | 90.5% (inactive)
O=C1/C(=C/c2ccc(O)cc2)COc2ccc(O)cc21 | 96.2% (inactive)
O=C(Nc1ncc(Cc2ccccc2Cl)s1)c1ccc2c(c1)OCCO2 | -56.8% (active)
CCNC(=O)Nc1nc2ccc(Oc3ccnc(C(=O)NC)c3)cc2s1 | 94.7% (inactive)
Cc1ccc2c(c1)nc(C)n2-c1ncnc2c1CC(C)c1cc(O)ccc1N2C (stereo unspecified) | -5.44% (active)
O=c1oc2cc(OS(=O)(=O)C3CC3)ccc2c2c1CCCCCC2 | 80.1% (inactive)
Cc1c(Cl)cccc1NC(=O)c1sc2nc3c(cc2c1N)CN(Cc1ccccc1)CC3 | -22.9% (active)
Cc1cc(C)c2nc(C)c(C)[n+]([O-])c2c1 | 85.7% (inactive)
CC(=O)c1nn(-c2ccc(C)cc2)cc1C(=O)c1cc2c(ccc3ccccc32)oc1=O | 104% (inactive)
N#Cc1ccc(NC(=O)Nc2ccc(Cc3ccc(NC(=O)Nc4ccc(C#N)cc4)cc3)cc2)cc1 | 22.4% (inactive)
CC(C)(C)C1CCC(=NO)CC1 (stereo unspecified) | 110% (inactive)
OCCCCc1nccc2c1[nH]c1ccccc12 | 73.7% (inactive)
O=C1c2ccccc2NC(c2cn(-c3ccccc3)nc2-c2cccs2)N1Cc1ccccc1 (stereo unspecified) | -6.57% (active)
